Measured values as given in PubChem BioAssay (NCATS).
Results filed as inconclusive are left out. Where a call stands in place of a potency, no number is given. More than one record can exist for a structure, and the calls need not agree. Active and inactive are the calls of the source. The call rests on the fitted dose curve; in most records, active means well fitted inhibition curve with a large enough effect; inconclusive means small, poorly fitted or top-dose-only effect; inactive means no such curve, though single readings can be large or run the other way.

These molecules were tested against M-phase phosphoprotein 8 (Homo sapiens) (UniProt Q99549) (assay: qHTS Validation Assay for Inhibitors for MPP8 Chromodomain Interactions with Methylated Histone Tails (AID 488949; further: nearly all actives have a fitted effect of over 55% in size; on activity change, negative = inhibition: top concentration of the series differs between compounds)). Conditions: AlphaScreen MPP8 binding to H3K9me3 peptide; series mostly up to 57.1 µM; activity change, negative = inhibition: at the top concentration.
M-phase phosphoprotein 8 (Homo sapiens), sequence (Q99549 whole entry, looked up): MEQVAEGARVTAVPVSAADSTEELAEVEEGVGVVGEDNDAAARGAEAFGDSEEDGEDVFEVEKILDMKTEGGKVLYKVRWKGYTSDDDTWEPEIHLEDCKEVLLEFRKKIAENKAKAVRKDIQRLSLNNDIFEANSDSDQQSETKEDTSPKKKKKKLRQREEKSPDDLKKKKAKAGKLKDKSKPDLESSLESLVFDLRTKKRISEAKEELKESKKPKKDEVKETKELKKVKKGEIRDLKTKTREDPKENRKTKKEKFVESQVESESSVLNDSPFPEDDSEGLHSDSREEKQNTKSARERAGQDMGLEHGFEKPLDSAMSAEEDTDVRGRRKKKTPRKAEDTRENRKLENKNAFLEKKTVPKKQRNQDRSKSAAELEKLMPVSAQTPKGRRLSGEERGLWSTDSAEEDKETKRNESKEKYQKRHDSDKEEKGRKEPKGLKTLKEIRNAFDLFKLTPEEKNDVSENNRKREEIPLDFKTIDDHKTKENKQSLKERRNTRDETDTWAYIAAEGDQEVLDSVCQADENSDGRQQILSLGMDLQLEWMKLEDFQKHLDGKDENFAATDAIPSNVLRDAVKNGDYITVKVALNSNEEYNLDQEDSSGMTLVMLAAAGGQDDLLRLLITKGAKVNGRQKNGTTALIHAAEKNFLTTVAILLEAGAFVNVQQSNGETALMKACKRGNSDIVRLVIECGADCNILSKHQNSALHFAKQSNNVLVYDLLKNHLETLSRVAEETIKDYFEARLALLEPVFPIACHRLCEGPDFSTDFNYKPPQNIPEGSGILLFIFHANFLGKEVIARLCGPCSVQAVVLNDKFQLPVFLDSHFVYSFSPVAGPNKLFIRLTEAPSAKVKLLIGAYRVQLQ
Excerpt: As our understanding of epigenetics expands, it is becoming clear that players in this field are potential targets for drug development. This area of epigenetic therapy has established applications for the treatment of cancer and neurological diseases. We have been involved in this field for a number of years and have performed high-throughput screens to identify the first small molecule inhibitors of protein methyltransferases. These methyltransferases target multiple substrates, and thus regulate many arms of an epigenetic pathway. The methylation of different substrates often generates docking sites for effector proteins that harbor binding domains (chromo, tudor, PHD, MBT and ANK repeats). It has been proposed that the binding sites generated for different proteins by these post-translational modifcations mediate downstream effects on chromatin. Consistent with this theory, di- and tri-methylation of histone H3K9 facilitates the binding of heterochromatin protein HP1. The HP1 protein harbors a chromodomain that is responsible for the methyl-dependent interaction between HP1 and lysine 9 of histone H3. HP1 was first described in flies as a heterochromatin associated protein that can regulate gene silencing. It harbors a chromodomain that binds H3K9me3. In addition, it harbors a chromoshadow domain that interacts with a large number of proteins that are involved in heterochromatin formation and gene repression. There are three highly related HP1 isoforms. All three variants are associated with pericentric heterochromatin and it is not clear whether they have specific or redundant functions. MPP8 is also involved in the repression of gene in euchromatic regions (unpublished data) and like HP1 its chromodomain binds H3K9me3. MPP8 harbors an ankyrin repeat region that is likely involved in binding and recruiting interacting proteins with transcriptional repressive function, much like the chromoshadow domain of HP1 does. We hypothesize that by inhibiting specific protein-protein interactions we will be able to develop compounds that block a single arm of an epigenetic pathway. The specificity attained by blocking a single protein-protein interaction will be far greater than that attained by blocking the enzyme that regulates one of many interactions. Low-affinity protein-protein interactions (Kd in the single- to double-digit micromolar range) such as those discussed here have been very difficult to assay by traditional techniques such as fluorescence polarization or fluorescence resonance energy transfer. We have developed a sensitive chemiluminescence-based assay (Quinn, et al. 2009), which serves as the starting point for this project. The following is a validation assay to identify lead compounds that can block methyl-dependent protein-protein interactions (specifically MPP8), which can be used as probes to analyze these methyl-driven interactions and perhaps even developed into targeted epigenetic therapies. Assay Provider: Mark T. Bedford, MD Anderson Screening Center PI: Austin, C.P. Screening Center: NIH Chemical Genomics Center [NCGC]
To each well, 2 uL of MPP8 protein (final 50 nM) and 1 uL biotinylated histone peptide trimethylated at Lys9 [b-H3(1-18)K9me3] (final 50 nM) was added in 1x PBS buffer, pH 7.4, containing 0.01% Tween-20 using a nanoliter dispenser. Formation of a protein-peptide complex proceeded at room temperature for 30 min. A Kalypsys pin-tool was employed to transfer 23 nL of library compound solution in DMSO to each well. Aurintricarboxylic acid (ATA) was used as an intraplate control with a 12-point titration in duplicate. Following a 30 min incubation of the protein-peptide complex with compounds at room temperature, a mixture of 40 ug/mL each streptavidin-coated donor and nickel chelate acceptor AlphaScreen beads (final 10 ug/mL) was added in a 1 uL dispense for a final volume of 4 uL. Plates were incubated protected from the light for 30 min at room temperature. […]
Potency means the concentration at half of the fitted maximal effect.

For `CC(C)(C)c1ccc(C(=O)CCCN2CCC(OC(c3ccccc3)c3ccccc3)CC2)cc1`, which “activity change, negative = inhibition” value is on record?
The value was -6.66% (inactive).

Which “activity change, negative = inhibition” value does the source give for `CC(=O)[C@@]1(O)CC[C@H]2[C@@H]3CCC4=CC(=O)CC[C@]4(C)[C@H]3CC[C@@]21C` here?
The value was 6.81% (inactive).

Which Potency does the source give for `c1ccc2c(c1)CCCC2C1=NCCN1` (stereo not given) here?
Its Potency is “inactive”.

For `O=C(O)CP(=O)(O)O`, which “activity change, negative = inhibition” value is on record?
Its value is -1.34% (inactive).

Which Potency does the source give for `CCCCNc1c(C(=O)OCC)c(C)nc2c1cnn2CC` here?
The Potency was “inactive”.

For `CN(C)CC/C=C1\c2ccccc2COc2ccccc21`, which Potency is on record?
Its Potency is “inactive”.

For `FC(F)(F)c1ccccc1-n1ccnc1`, which Potency is on record?
The Potency was “inactive”.

With `OC(CCN1CCCCC1)(c1ccccc1)C1CCCCC1` (stereo not given) as the molecule, how does the Potency read?
The Potency was “inactive”.

`CN1CCN(CC(=O)N2c3ccccc3C(=O)Nc3cccnc32)CC1` was tested. Which Potency did it give?
Its Potency is “inactive”.

Which Potency does the source give for `CN(C)CCOC(=O)COc1ccc(Cl)cc1` here?
The Potency was “inactive”.

With `CC[N+](C)(C)c1cccc(O)c1` as the molecule, how does the Potency read?
The Potency was “inactive”.

How did the Potency turn out when `C[N+](C)(C)CCCCCCCCCC[N+](C)(C)C` was run?
Its Potency is “inactive”.

With `COc1cc(C(=O)OCCCN2CCCN(CCCOC(=O)c3cc(OC)c(OC)c(OC)c3)CC2)cc(OC)c1OC` as the molecule, how does the “activity change, negative = inhibition” value read?
The value was 1.95% (inactive).

`CN(C)CC[C@@H](c1ccc(Br)cc1)c1ccccn1` was tested. Which Potency did it give?
Its Potency is “inactive”.

For `Nc1nc(N)c2nc(-c3ccccc3)c(N)nc2n1`, which Potency is on record?
The Potency was “inactive”.

How did the Potency turn out when `COCCc1ccc(OCC(O)CNC(C)C)cc1` (stereo not given) was run?
The Potency was “inactive”.

With `COc1ccc(CN(CCN(C)C)c2ccccn2)cc1` as the molecule, how does the Potency read?
Its Potency is “inactive”.

With `C[C@H](CS)C(=O)N1CCC[C@H]1C(=O)O` as the molecule, how does the Potency read?
Its Potency is “inactive”.

`CC(C)(C)NCC(O)c1cc(O)cc(O)c1` (stereo not given) was tested. Which Potency did it give?
Its Potency is “inactive”.

For `C[N+](C)(C)CCOC(N)=O`, which Potency is on record?
The Potency was “inactive”.

With `C[C@]12CCC(=O)C=C1CC[C@@H]1[C@@H]2C(=O)C[C@@]2(C)[C@H]1CC[C@]2(O)C(=O)CO` as the molecule, how does the Potency read?
The Potency was “inactive”.

With `CCOC(=O)c1cnc2c(cnn2CC)c1NN=C(C)C` as the molecule, how does the Potency read?
The Potency was “inactive”.

Which “activity change, negative = inhibition” value does the source give for `CCCC(C(=O)OCCN(CC)CC)(c1ccccc1)c1ccccc1` here?
The value was 10.5% (inactive).

`Cc1cc(C)c(/C=C2\C(=O)Nc3ccccc32)[nH]1` was tested. Which Potency did it give?
The Potency was 7.94 µM (active) and inactive.

With `C#CCN(C)CCCOc1ccc(Cl)cc1Cl` as the molecule, how does the Potency read?
The Potency was “inactive”.

For `CC(C(=O)O)c1ccc(CC2CCCC2=O)cc1` (stereo not given), which Potency is on record?
Its Potency is “inactive”.

`COc1ccc([C@@H]2Sc3ccccc3N(CCN(C)C)C(=O)[C@@H]2OC(C)=O)cc1` was tested. Which “activity change, negative = inhibition” value did it give?
Its value is 6.6% (inactive).

`CO[C@@]1(NC(=O)CSCC#N)C(=O)N2C(C(=O)O)=C(CSc3nnnn3C)CS[C@@H]21` was tested. Which Potency did it give?
The Potency was “inactive”.

Which Potency does the source give for `C=CCc1ccccc1OCC(O)CNC(C)C` (stereo not given) here?
The Potency was “inactive”.

How did the “activity change, negative = inhibition” value turn out when `C[C@@H](O)[C@H]1C(=O)N2C(C(=O)O)=C(SCCN=CN)C[C@H]12` was run?
The value was 4.7% (inactive).

With `CCCN1C[C@H](CSC)C[C@@H]2c3cccc4[nH]cc(c34)C[C@H]21` as the molecule, how does the Potency read?
Its Potency is “inactive”.

With `c1cnc(N2CCN(Cc3ccc4c(c3)OCO4)CC2)nc1` as the molecule, how does the Potency read?
The Potency was “inactive”.

For `CCCN(CCC)CCc1cccc2c1CC(=O)N2`, which Potency is on record?
Its Potency is “inactive”.

Which Potency does the source give for `CCN(Cc1ccncc1)C(=O)C(CO)c1ccccc1` (stereo not given) here?
The Potency was “inactive”.

How did the Potency turn out when `CCn1nc(C(=O)O)c(=O)c2cc3c(cc21)OCO3` was run?
Its Potency is “inactive”.

With `Cc1ccc(Cl)c(Nc2ccccc2C(=O)O)c1Cl` as the molecule, how does the Potency read?
Its Potency is “inactive”.

Which “activity change, negative = inhibition” value does the source give for `CC(C)(Oc1ccc(CCNC(=O)c2ccc(Cl)cc2)cc1)C(=O)O` here?
Its value is -1.71% (inactive).

`CCN(CC)CCCN(c1ccccc1)C1Cc2ccccc2C1` was tested. Which “activity change, negative = inhibition” value did it give?
Its value is 0.894% (inactive).

With `Cc1ccc(=O)n(-c2ccccc2)c1` as the molecule, how does the Potency read?
The Potency was “inactive”.

`CCCCCN(CCCCC)C(=O)C(CCC(=O)O)NC(=O)c1ccc(Cl)c(Cl)c1` (stereo not given) was tested. Which Potency did it give?
Its Potency is “inactive”.
